Laboratory results as given in PubChem BioAssay (NCI).
About 83,000 compounds went through this panel and 20% of them were active in at least one assay; those are over-represented in the sample as a whole.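 Note: values are percent growth. 100 is the growth of untreated cells, values between 100 and 0 indicate rising inhibition; between -100 and 0 indicates cell death.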 Active and inactive are the calls of the source. The calls were made as follows: active = growth percent below 10; inactive = the rest.

Legend:
Assay in all cases: NCI-60 one-dose screen, 48 h (100 = growth as untreated, 0 = no growth, -100 = all killed)
Conditions in all cases: 10 µM unless noted
[1] = test system: T-47D breast
[2] = test system: BT-549 breast
[3] = test system: MDA-MB-435 melanoma
[4] = test system: SW-620 colon
[5] = test system: MCF7 breast
[6] = test system: HCT-116 colon
[7] = test system: HCC-2998 colon
[8] = test system: KM12 colon

Measured: growth

O=[N+]([O-])c1cccc(C(c2ccccc2)c2ccccc2)c1
inactive: [1] 83.2% | [2] 106% | [3] 99.5% | [4] 87.7% | [5] 106% | [6] 65.6% | [7] 92.5% | [8] 87%

O=C(/C=C/c1ccco1)c1cccc(Nc2nc(Nc3ccccc3)nc(Nc3ccccc3)n2)c1
inactive: [1] 48.6% | [2] 116% | [3] 102% | [4] 88% | [5] 28.3% | [6] 40.4% | [7] 68.5% | [8] 83.7%

O=C(Nc1ccc(-n2cc(-c3ccncc3)c(-c3ccc(O)c(Cl)c3)n2)cc1)Nc1cc(C(F)(F)F)cc(C(F)(F)F)c1
inactive: [1] 33.2% | [2] 20.4% | [3] 54.6% | [4] 73.9% | [5] 55.7% | [6] 53.3% | [7] 79% | [8] 48.7%

FC(F)(F)c1cn(CCN2CCOCC2)c2ncnc(Cl)c12
inactive: [1] 95.1% | [2] 93.6% | [3] 56.5% | [4] 53.7% | [5] 97.5% | [6] 15.4% | [7] 75.2% | [8] 101%

COC(=O)/C=C/C(=O)c1cc(C)cc(C)c1O
inactive: [1] 100% | [2] 103% | [3] 103% | [4] 110% | [5] 95.5% | [6] 106% | [7] 96.7% | [8] 99.1%

COC(=O)c1ccc2c(c1)Oc1ccc(Cl)cc1-c1cc(C)nn1-2
inactive: [1] 71.7% | [2] 96% | [3] 97.5% | [4] 68.5% | [5] 79.4% | [6] 44% | [7] 100% | [8] 87.7%

NC(CCCC(N)C(=O)c1ccccc1)C(=O)O (centres undefined)
inactive: [1] 89.9% | [2] 104% | [3] 105% | [4] 110% | [5] 91.2% | [6] 99.2% | [7] 103% | [8] 101%

COc1ccccc1S(=O)(=O)Nc1ccc2c3c(cc(-c4cnn(C)c4)nc13)C(=O)N2C
inactive: [1] 35.5% | [2] 62.6% | [3] 35.2% | [4] 63.2% | [5] 16.5% | [6] 28.2% | [7] 48.2% | [8] 38.2%

COc1ccc2c(c1)nnn1c3ncccc3c(N=O)c21
inactive: [7] 12.6%
active: [1] -0.214% | [2] -11.7% | [3] -5.59% | [4] -80.3% | [5] -58.7% | [6] -86% | [8] 5.81%

C#C[C@@]1(O)[C@@H](CO)O[C@@H](n2cc(Br)c3c(Cl)ccnc32)[C@@H]1O
inactive: [2] 22.6% | [3] 56.7% | [4] 14.5% | [6] 23.1% | [7] 37% | [8] 65%
active: [1] -17.8% | [5] 1.48%

CC1OC(n2c3ccccc3c3c4c(c5c6ccccc6[nH]c5c32)C(=O)N(CCN[C@@H]2CCC[C@H]2N)C4=O)CC(O)C1O (some centres undefined)
active: [4] 5.32% | [5] -34% | [6] 9.41% | [7] -9.5%
inactive: [1] 19.6% | [2] 23.8% | [3] 18.4% | [8] 14.7%

Cc1nc(-c2ccc(Cl)cc2)ccc1NC(=O)Nc1cccc(C(F)(F)F)c1
inactive: [1] 87.5% | [2] 98.6% | [3] 103% | [4] 89.6% | [5] 81% | [6] 74.5% | [7] 107% | [8] 101%

OCCOCC(F)(F)F
inactive: [1] 104% | [2] 97.7% | [3] 94.4% | [4] 100% | [5] 105% | [6] 106% | [7] 104% | [8] 113%

CN1CCN(Cn2nc(-c3cc(Cl)cc(Cl)c3Cl)n(/N=C/c3ccc(Cl)cc3)c2=S)CC1
inactive: [1] 94.9% | [2] 102% | [3] 107% | [4] 110% | [5] 95.5% | [6] 89.4% | [7] 103% | [8] 107%

CCn1c(C)nc([N+](=O)[O-])c1Sc1nc(N)nc2nc[nH]c12
inactive: [1] 44.8% | [2] 47.9% | [3] 25.3% | [4] 39.4% | [5] 14.5% | [6] 16% | [7] 30.6% | [8] 21.2%

CCc1cccc(C)c1NC(=O)c1sc2nc3c(cc2c1N)CCCCC3
inactive: [1] 46.7% | [2] 58.3% | [4] 23.8% | [5] 18.9% | [6] 21.1% | [7] 54.7% | [8] 23%
active: [3] -16.9%

Cc1cccc(Cc2cnc(NC(=O)CCc3ccc(C)o3)s2)c1
active: [2] 5.79% | [3] -23.1%
inactive: [1] 76.9% | [4] 30% | [5] 12.4% | [6] 11.5% | [7] 23.7% | [8] 12.6%

O[C@@H]1CCO[C@H](c2ccc3ccccc3c2)C1
inactive: [1] 89.4% | [2] 105% | [3] 106% | [4] 105% | [5] 103% | [6] 96.6% | [7] 98.6% | [8] 104%

O=C(O)c1ccc2nc(-c3ccc(OCCCCCOc4ccc(-c5nc6ccc(C(=O)O)cc6[nH]5)cc4)cc3)[nH]c2c1
inactive: [1] 51.2% | [2] 130% | [3] 189% | [4] 57.1% | [5] 82.3% | [6] 88.6% | [7] 16.4% | [8] 98.6%

Cc1cc(C)c(O)c(C(=O)CC(Br)C(=O)O)c1 (centres undefined)
inactive: [1] 92.9% | [2] 97.6% | [3] 102% | [4] 116% | [5] 66.6% | [6] 99.3% | [7] 93.3% | [8] 97.9%

Cc1ccc(/C=C2/C(=O)Nc3cc(Cl)c(-c4csc(N)n4)cc32)cc1
inactive: [1] 34.9% | [2] 53.4% | [4] 58.6% | [5] 35.8% | [6] 66% | [7] 91.4% | [8] 44.5%
active: [3] -9.13%

COc1ccc(NC(=O)Nc2ccc(-c3ccc(OC)c(OC)c3)nc2C)cc1
inactive: [1] 60.4% | [2] 50.4% | [3] 65.2% | [4] 64.8% | [5] 65.1% | [6] 49.4% | [7] 83.1% | [8] 45.3%

O=S(=O)(CCN1CCOCC1)Nc1cc(-c2ccc3ncnc(Nc4ccc(F)c(Cl)c4)c3c2)cnc1Cl
active: [1] -32.6% | [2] -9.24% | [3] 6.92%
inactive: [4] 30.4% | [5] 13.6% | [6] 18.9% | [7] 17.4% | [8] 20.8%

C=CC(C)(O)CCC1C(=C)CCC2C(C)(C)CCCC12C (centres undefined)
inactive: [1] 99.4% | [2] 111% | [3] 107% | [4] 111% | [5] 92.7% | [6] 107% | [7] 99.5% | [8] 99.8%

CC1(C)N=C(N)N=C(N)N1c1cccc(CCCCc2ccccc2)c1
inactive: [1] 18.1% | [4] 25.3%
active: [2] -35.1% | [3] -0.215% | [5] 3.82% | [6] 2.07% | [7] -9.45% | [8] -42.8%

O=C(O)c1ccc(-n2cc(/C=N/Nc3ccc(Cl)cc3)c(-c3ccc(F)c(F)c3)n2)cc1
inactive: [1] 65.9% | [2] 70% | [3] 86.5% | [4] 61.3% | [5] 46.5% | [6] 47.5% | [7] 82.6% | [8] 69.2%

COc1ccc(C2=NN(C(=O)COc3ccc(Cl)cc3)C(O)(c3cc(F)c(Cl)cc3Cl)C2)cc1OC (centres undefined)
inactive: [7] 78.4% | [8] 60.4%
active: [1] -51.1% | [2] -76% | [3] 8.66% | [4] -84.8% | [5] 7.79% | [6] -69.1%

c1ccc2c(c1)Oc1cccnc1-n1nccc1-2
inactive: [1] 105% | [2] 101% | [3] 107% | [4] 102% | [5] 98.6% | [6] 104% | [7] 110% | [8] 100%
